# From PubChem
# D3 antag – blocks the human D3 dopamine receptor; D3R cells, DiscoveRx beta-arrestin luminescence, antagonist mode; active compounds read low; P35462; max response, negative = inhibition, %; AID 652054; 2.5% of 360,000 active; in the data active means max response below about -50%; inconclusive means no clear call, values can overlap the other calls; further: on the % scale 0 is the no-effect control and ±100 the full control effect
# Target sequence (P35462 whole entry, looked up): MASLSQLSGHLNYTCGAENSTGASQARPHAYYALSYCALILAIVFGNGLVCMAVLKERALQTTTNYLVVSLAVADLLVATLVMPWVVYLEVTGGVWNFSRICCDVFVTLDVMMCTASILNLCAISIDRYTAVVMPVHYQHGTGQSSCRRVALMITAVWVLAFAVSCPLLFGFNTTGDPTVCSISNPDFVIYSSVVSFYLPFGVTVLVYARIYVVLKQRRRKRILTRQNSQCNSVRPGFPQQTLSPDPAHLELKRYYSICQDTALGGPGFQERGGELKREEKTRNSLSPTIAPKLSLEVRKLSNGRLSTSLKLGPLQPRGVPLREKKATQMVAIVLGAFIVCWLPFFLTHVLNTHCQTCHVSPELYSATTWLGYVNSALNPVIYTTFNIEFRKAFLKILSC
#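 Cells plated overnight at 1500 cells/well, then exposed to library compounds with dopamine controls for 90 minutes at 37 degrees C. DiscoveRx reagent added for 30–60 minutes at room temperature; luminescence read, quantitative HTS format.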
# HepG2 tox-1 – counter-screen for TGF-b inhibitors: cytotoxicity in HepG2 cells; HepG2 CAGA-GFP viability, ATP luminescence, 18 h; Potency, µM (doses to about 46.1 µM), inactives show at the highest dose activity change, negative = cytotoxicity, most hits filed as cytotoxic; 0.76% of 410,000 active; AID 588856; further: potency means the concentration at half of the fitted maximal effect
#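 CellTiter-Glo luminescence gave cytotoxicity after 18 hours at 37 degrees C. The cells were HepG2 CAGA-GFP in 1% FBS DMEM, stimulated with 500 pg/mL TGF-beta after compound addition. %Activity was normalised to no-cell wells (complete cell-killing) and DMSO (no toxicity), and curves were fitted and classified.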
# TGFb inhibitor – blocks TGF-b signaling. AID 588855. HepG2 CAGA-GFP TGF-b/SMAD3 reporter, GFP fluorescence, 18 h; TGF-beta stimulated, 500 pg/mL final. Potency, µM (highest dose often 46.1 µM), for inactives: at the top dose activity, negative = inhibition, actives largely listed as inhibitors. 1.2% of 410,000 active; further: potency means the concentration at half of the fitted maximal effect; on the % scale 0 is the no-effect control and ±100 the full control effect; nearly all actives have a fitted effect of over 65% in size
#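 HEPG2 CAGA-GFP cells (1000/well, DMEM with 1% FBS) were pre-incubated 2 h at 37 degrees C, given compound by pin tool, then stimulated with TGF-beta at 500 pg/mL final for 18 h before per-cell GFP fluorescence imaging.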
# DRD3 agonist – D3 dopamine receptor (human) agonism; 0.58% of 410,000 active; D3R DiscoveRx beta-arrestin cells, luminescence, 90 min; P35462; max activation, %; in the data active means max activation above about 30%; further: 0% is about no effect
#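 Agonist mode: compounds and dopamine controls were applied to plated cells for 90 min at 37 degrees C after an overnight attachment at 1500 cells/well. Luminescent read-out followed 30 - 60 minutes at room temperature with DiscoveRx detection reagent.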
# ATXN viability – reduces viability in counter-screen for ATXN expression inhibitors | S2 cells (HEK-293 line with an ATXN2-luciferase reporter) viability, CellTiter-Fluor protease fluorescence, 24 h | Potency, µM (titrated, usually from 56.7 µM), most hits filed as cytotoxic | 0.49% of 400,000 active | AID 651635; further: potency means the concentration at half of the fitted maximal effect; nearly all actives have a fitted effect of over 40% in size
# ATXN2 expr inh – reduces ATXN2 reporter expression in HEK-293 cells. Potency, µM (top dose mostly 57 µM), for inactives: at the top dose activity change, negative = inhibition, usual class: inhibitors. 0.72% of 360,000 active. HEK-293 ATXN2-luciferase reporter, luminescence, 24 h; further: potency means the concentration at half of the fitted maximal effect; on the % scale 0 is the no-effect control and ±100 the full control effect; nearly all actives have a fitted effect of over 55% in size
#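 ATXN2-luciferase reporter cells (luciferase flanked by upstream and downstream ATXN2 gene portions) were treated 24 h at 37 °C with compounds at up to 57 uM. SteadyGlo luminescence gave expression; GF-AFC fluorescence gave viability.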
# TGFb CAGA inh – TGF-b pathway inhibition, cherry-pick retest | shares compounds with TGFb inhibitor | HepG2 CAGA-GFP TGF-b reporter, GFP fluorescence, 18 h; cells stimulated with TGF-beta, 500 pg/mL | Potency, µM (series often up to 46.1 µM), without a hit: at the highest dose activity, negative = inhibition, actives largely listed as inhibitors | 63% of 1,600 active; further: potency means the concentration at half of the fitted maximal effect; on the % scale 0 is the no-effect control and ±100 the full control effect; nearly all actives have a fitted effect of over 65% in size
# HepG2 tox-2 – toxic to HepG2 cells in TGF-b counterscreen; shares compounds with TGFb inhibitor; HepG2 CAGA-GFP viability, ATP luminescence, 18 h; cells stimulated with TGF-beta, 500 pg/mL; Potency, µM (series often up to 46.1 µM), for inactives: at the highest dose activity, negative = cytotoxicity, actives largely listed as inhibitors; 27% of 1,600 active; further: potency means the concentration at half of the fitted maximal effect; on the % scale 0 is the no-effect control and ±100 the full control effect; nearly all actives have a fitted effect of over 70% in size
# CCL64 TGFb inh – orthogonal confirmation of TGF-b inhibitors in CCL64 cells | shares compounds with TGFb inhibitor | CCL64 CAGA-GFP reporter, TGF-b stimulated, GFP fluorescence, 18 h | Potency, µM (series often up to 46.1 µM), for inactives: at the highest dose activity, negative = inhibition, usual class: inhibitors | 41% of 1,600 active | AID 720536; further: potency means the concentration at half of the fitted maximal effect; nearly all actives have a fitted effect of over 65% in size
# COP TGFb inh – validation of TGF-b inhibitors in HepG2 COP promoter reporter; shares compounds with TGFb inhibitor; HepG2 COP-GFP TGF-b reporter, GFP fluorescence, 18 h; cells stimulated by added recombinant TGF-beta; Potency, µM (series often up to 46.1 µM), for the others: top-dose activity, negative = inhibition, actives largely listed as inhibitors; 3% of 1,600 active; AID 720537; further: potency means the concentration at half of the fitted maximal effect; nearly all actives have a fitted effect of over 70% in size
# * = called active by the depositor; i = inactive; ? = inconclusive; / = no result given. An excerpt weighted towards active compounds, which were near 4.7% of everything screened. Unless noted, the call rests on the fitted dose curve; in most records, active means well fitted curve in the direction sought with a large enough effect; inconclusive means small, poorly fitted or top-dose-only effect, or another doubt; inactive means no such curve, though single readings can be large; an effect the other way counts as inactive or inconclusive.
SMILES,D3 antag,HepG2 tox-1,TGFb inhibitor,DRD3 agonist,ATXN viability,ATXN2 expr inh,TGFb CAGA inh,HepG2 tox-2,CCL64 TGFb inh,COP TGFb inh
N=c1ccn2c(n1)OC1C(O)[C@@H](CO)O[C@H]12 (some centres undefined),/,-13%,1%,/,/,/,/,/,/,/
COc1ccc(NC(=S)N(CCCN2CCCC2)Cc2cccn2Cc2ccc(Cl)cc2)cc1Cl,?,6.3µM*,3.2µM*,-15,/,/,?,?,?,-1%
CC(C)C[C@H]1CNC(=S)N1C[C@H]1CCCN1C[C@H](CC(C)C)N1C[C@H](Cc2ccc(O)cc2)N(CCc2ccccc2)C1=S,3,-97%,7.1µM*,3,7.1µM*,?,?,21µM*,23µM*,24%
c1coc(-c2ccccc2CN2CCOc3ccc(CN4CCOCC4)cc3C2)c1,/,/,/,/,i,/,/,/,/,/
Cn1cc([N+](=O)[O-])c(C(=O)Nc2sc3c(c2C#N)CCC3)n1,-8,17%,8.9µM*,0,i,/,13µM*,7.3µM*,2%,70%
CC(=O)N1CCc2c(sc(NC(=O)c3ccc([N+](=O)[O-])o3)c2C#N)C1,-59*,-31%,5.6µM*,-12,?,-16%,4.1µM*,3.3µM*,10µM*,?
O=C(c1cc(-c2ccccc2Cl)nc2ccc(Br)cc12)N1CCN(c2ccccn2)CC1,85,-27%,?,29,?,?,-30%,?,?,11%
CCc1nc2sc3c(N4CCCCC4)ncnc3c2c2c1CCCC2,/,0%,12%,7,i,3%,/,/,/,/
CC(C)c1ccc(CN2CCN(C(=O)CSc3nnnn3C3CC3)CC2)cc1,1,-35%,?,-6,i,-34%,-22%,-22%,1%,8%
CCOC(=O)N(C)c1c(CC)nc2c(OCc3ccc(C(F)(F)F)cc3)cccn12,7,-12%,?,-7,i,?,?,-19%,4%,0%
CN1CCCN(CC(O)COCc2cccs2)CC1 (centres undefined),5,4%,17%,10,i,4%,/,/,/,/
CC(C)c1ccc(N2C(=O)C(Cl)=C(N3CCOCC3)C2=O)cc1,?,-13%,6%,-17,i,-10%,/,/,/,/
COc1ccccc1NS(=O)(=O)c1cc(NC(=O)Nc2ccccc2)ccc1N1CCCCC1,-19,-5%,11µM*,7,i,10%,7.3µM*,-17%,?,-2%
CN(C)c1ccc(/C=C2\CCc3ccccc32)cc1,/,-27%,0%,/,/,/,/,/,/,/
